Assay [1] is described as follows: CEETOX_H295R_CORTIC: CeeTox H295R High-throughput Steroidogenesis Assay for Corticosterone (CORTIC) (AID 2283437).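 Further: corticosterone secreted into medium quantified by mass spectrometry.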 The note with it: actives raise or lower the signal. In a few lines: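 Corticosterone secreted into medium is measured by reverse-phase HPLC with tandem MS following liquid-liquid extraction. Cells are forskolin-stimulated (10 uM, 48 h) before 48 h test exposure; activity fitted in both directions against DMSO.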

Assay [2] in a line: CEETOX_H295R_DOC: CeeTox H295R High-throughput Steroidogenesis Assay for DOC (AID 2283439). The settings on record: actives raise or lower the signal. In a few lines: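 Readout: 11-deoxycorticosterone in culture medium by reverse-phase C18 HPLC with ESI+ tandem MS after MTBE extraction. Cells: H295R, forskolin-primed (10 uM, 48 h), chemical-treated 48 h; DMSO 0.1% final. Activity fitted bidirectionally versus DMSO.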

Assay [3] in a line: CEETOX_H295R_PROG: CeeTox H295R High-throughput Steroidogenesis Assay for Progesterone (PROG) (AID 2283442). The settings on record: actives raise or lower the signal. In a few lines: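 H295R human adrenal cells were prestimulated with 10 uM forskolin for 48 h, then exposed to test chemical (0.1% DMSO final) for 48 h. Medium progesterone was MTBE-extracted and quantified by HPLC-MS/MS, with bidirectional fitting against DMSO.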

Read-out in assay [4]: Tumor necrosis factor receptor superfamily member 6 (Homo sapiens) (UniProt P25445)
The assay can be described thus: LTEA_HepaRG_FAS: Life Technologies and Expression Analysis (LTEA) Assay for Fas cell surface death receptor (FAS) using HepaRG (AID 2283447). The note with it: mRNA level, 48 h; actives raise or lower the signal. In a few lines:
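FAS transcript level was measured by TaqMan qRT-PCR against three housekeeping genes after 48 h chemical exposure. Cells were HepaRG, 0.5% DMSO vehicle, with a top concentration of 100 uM and half-log dilutions over eight points, in duplicate.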

Read-out in assay [5]: Fatty acid synthase (Homo sapiens) (UniProt P49327)
As to the kind of experiment: LTEA_HepaRG_FASN: Life Technologies and Expression Analysis (LTEA) Assay for Fatty Acid Synthase (FASN) using HepaRG (AID 2283448). The note with it: mRNA level, 48 h; actives raise or lower the signal. In short, it runs like this:
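FASN expression changes, up or down relative to 0.5% DMSO, were measured by qRT-PCR in human HepaRG cells after 48 h treatment with chemicals at eight concentrations (half-log steps from 100 uM).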

Read-out in assay [6]: Cyclin D2 (CCND2), CCND2 (gene 894)
The assay can be described thus: LTEA_HepaRG_CCND2: Life Technologies and Expression Analysis (LTEA) Assay for Cyclin D2 (CCND2) using HepaRG (AID 2283449). The settings on record: mRNA level, 48 h; actives raise or lower the signal. In short, it runs like this: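 Read-out is CCND2 mRNA level measured by qRT-PCR in human HepaRG liver cells and normalised to three housekeeping genes. Chemicals were applied for 48 h at up to 100 uM, with gain or loss fitted relative to 0.5% DMSO.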

Read-out in assay [7]: Cyclin Dependent Kinase Inhibitor 1A (CDKN1A), CDKN1A (gene 1026)
The assay can be described thus: LTEA_HepaRG_CDKN1A: Life Technologies and Expression Analysis (LTEA) Assay for Cyclin Dependent Kinase Inhibitor 1A (CDKN1A) using HepaRG (AID 2283450). The note with it: mRNA level, 48 h; actives raise or lower the signal. In a few lines: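 Differentiated human HepaRG cells, pre-cultured 48 h, were exposed in duplicate for 48 h in serum-free induction medium to eight half-log concentrations up to 100 uM (0.5% DMSO). CDKN1A mRNA was measured by qRT-PCR, normalized to ACTB/GAPDH/POLR2A, bidirectionally fitted versus DMSO.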

Read-out in assay [8]: Cyclin D1 (CCND1), CCND1 (gene 595)
The assay can be described thus: LTEA_HepaRG_CCND1: Life Technologies and Expression Analysis (LTEA) Assay for Cyclin D1 (CCND1) using HepaRG (AID 2283451). The settings on record: mRNA level, 48 h; actives raise or lower the signal. In short, it runs like this: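 Differentiated human HepaRG cells in serum-free induction medium were exposed 48 h to eight half-log concentrations up to 100 uM in 0.5% DMSO; mRNA quantified by TaqMan qRT-PCR, normalized to ACTB, GAPDH, POLR2A, fitted bidirectionally versus DMSO.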

Read-out in assay [9]: flavin-containing dimethylaniline monooxygenases 3 (FMO3), FMO3 (gene 2328)
The assay can be described thus: LTEA_HepaRG_FMO3: Life Technologies and Expression Analysis (LTEA) Assay for flavin-containing dimethylaniline monooxygenases 3 (FMO3) using HepaRG (AID 2283453). The settings on record: mRNA level, 48 h; actives raise or lower the signal. In short, it runs like this:
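Differentiated HepaRG cells in serum-free induction medium, exposed 48 h in duplicate to 8 half-log concentrations up to 100 uM in 0.5% DMSO. FMO3 mRNA by qRT-PCR, normalized to ACTB, GAPDH, POLR2A; bidirectional fit vs DMSO.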

Read-out in assay [10]: Cytochrome P450 (CYP1A1), CYP1A1 (gene 1543)
As to the kind of experiment: LTEA_HepaRG_CYP1A1: Life Technologies and Expression Analysis (LTEA) Assay for Cytochrome P450 (CYP1A1) using HepaRG (AID 2283454). The note with it: mRNA level, 48 h; actives raise or lower the signal. In short, it runs like this:
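Differentiated HepaRG cells in serum-free induction medium were exposed in duplicate for 48 h to eight half-log concentrations up to 100 uM in 0.5% DMSO. CYP1A1 mRNA was quantified by TaqMan qRT-PCR, normalized to ACTB, GAPDH and POLR2A.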

Read-out in assay [11]: CFLAR gene, CFLAR (gene 8837)
As to the kind of experiment: LTEA_HepaRG_CFLAR: Life Technologies and Expression Analysis (LTEA) Assay for CFLAR gene using HepaRG (AID 2283455). The note with it: mRNA level, 48 h; actives raise or lower the signal. In short, it runs like this:
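HepaRG, 48 h exposure, 8-pt conc-response (100 uM top, half-log), 0.5% DMSO vehicle, duplicates. CFLAR expression by qRT-PCR; ACTB/GAPDH/POLR2A normalization; gain or loss fit vs DMSO baseline.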

Read-out in assay [12]: Forkhead box O1 (FOXO1), FOXO1 (gene 2308)
The assay can be described thus: LTEA_HepaRG_FOXO1: Life Technologies and Expression Analysis (LTEA) Assay for Forkhead box O1 (FOXO1) using HepaRG (AID 2283456). The settings on record: mRNA level, 48 h; actives raise or lower the signal. In short, it runs like this: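 Readout is FOXO1 transcript level by multiplexed qRT-PCR against three housekeeping genes, curve-fitted in both directions relative to 0.5% DMSO vehicle. Human HepaRG cultures received chemicals for 48 h, up to 100 uM in half-log steps.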

Read-out in assay [13]: Forkhead box O3 (FOXO3), FOXO3 (gene 2309)
The assay can be described thus: LTEA_HepaRG_FOXO3: Life Technologies and Expression Analysis (LTEA) Assay for Forkhead box O3 (FOXO3) using HepaRG (AID 2283459). The note with it: mRNA level, 48 h; actives raise or lower the signal. In a few lines: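 HepaRG, 48 h post-dose; 8 conc., half-log from 100 uM, 0.5% DMSO, duplicates; serum-free induction medium. Readout: FOXO3 mRNA, TaqMan qRT-PCR, housekeeping-normalized. Bidirectional curve fit vs DMSO baseline.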

Read-out in assay [14]: ABC Transporter (ABCB1), ABCB1 (gene 5243)
The assay can be described thus: LTEA_HepaRG_ABCB1: Life Technologies and Expression Analysis (LTEA) Assay for ABC Transporter (ABCB1) using HepaRG (AID 2283460). The settings on record: mRNA level, 48 h; actives raise or lower the signal. In short, it runs like this: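 Expression of ABCB1 was quantified by qRT-PCR against three housekeeping genes after human HepaRG cultures received test chemicals for 48 hours. Concentrations spanned eight half-log steps topping at 100 uM in 0.5% DMSO; gain or loss of signal was fitted relative to vehicle.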

Read-out in assay [15]: growth arrest and DNA damage 45 (GADD45B), GADD45B (gene 4616)
As to the kind of experiment: LTEA_HepaRG_GADD45B: Life Technologies and Expression Analysis (LTEA) Assay for growth arrest and DNA damage 45 (GADD45B) using HepaRG (AID 2283461). The note with it: mRNA level, 48 h; actives raise or lower the signal. In short, it runs like this: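 Differentiated HepaRG cells, plated 48 h then switched to serum-free induction medium, were exposed 48 h in duplicate to eight half-log concentrations from 100 uM in 0.5% DMSO; mRNA quantified by qRT-PCR, normalized to ACTB/GAPDH/POLR2A, bidirectional fit versus DMSO.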

Read-out in assay [16]: ABC Transporter (ABCC3), ABCC3 (gene 8714)
The assay can be described thus: LTEA_HepaRG_ABCC3: Life Technologies and Expression Analysis (LTEA) Assay for ABC Transporter (ABCC3) using HepaRG (AID 2283462). The note with it: mRNA level, 48 h; actives raise or lower the signal. In short, it runs like this: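 HepaRG cells in serum-free induction medium were exposed for 48 h in duplicate to 8-point half-log concentrations topping at 100 uM in 0.5% DMSO. ABCC3 mRNA was measured by qRT-PCR normalized to ACTB, GAPDH and POLR2A, with bidirectional fitting versus DMSO.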

Read-out in assay [17]: ABC Transporter (ABCB11), ABCB11 (gene 8647)
As to the kind of experiment: LTEA_HepaRG_ABCB11: Life Technologies and Expression Analysis (LTEA) Assay for ABC Transporter (ABCB11) using HepaRG (AID 2283463). The settings on record: mRNA level, 48 h; actives raise or lower the signal. In short, it runs like this: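 ABCB11 transcript levels are read by Fluidigm TaqMan qRT-PCR after 48 h chemical treatment of human HepaRG cells. Concentrations span 100 uM downward in half-log steps with 0.5% DMSO; gain or loss is fitted against DMSO controls.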

Assay [18] in a line: CEETOX_H295R_ESTRADIOL: CeeTox H295R High-throughput Steroidogenesis Assay for Estradiol (AID 2283440).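 Further: estradiol secreted into medium quantified by LC-MS/MS after dansyl derivatisation.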 The settings on record: actives raise or lower the signal. In a few lines: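 H295R adrenocortical cells were prestimulated with 10 uM forskolin for 48 h, then exposed to test chemical in 0.1% DMSO for 48 h. Medium estradiol was extracted with MTBE, dansyl-derivatized and quantified by HPLC-MS/MS; bidirectional fit versus DMSO.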

Assay [19] in a line: CEETOX_H295R_ESTRONE: CeeTox H295R High-throughput Steroidogenesis Assay for Estrone (AID 2283441).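 Further: estrone secreted into medium measured by LC-MS/MS after dansyl derivatization.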 The settings on record: actives raise or lower the signal. In short, it runs like this:
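H295R cells prestimulated 48 h with 10 uM forskolin, then exposed 48 h to chemicals in 0.1% DMSO final; estrone in medium extracted with MTBE, dansyl-derivatized, quantified by HPLC-MS/MS; bidirectional fitting versus DMSO, viability by MTT.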

Each structure is given as a SMILES string. The source made the active and inactive calls. How the source made its calls: active means hit-call score of the fitted dose curve at least 0.9, where 1 is the maximum; inactive means score below 0.9.

Outcome and AC50 data for six molecules are collected here from PubChem BioAssay (EPA / NIEHS).

Chain of Fatty acid synthase (Homo sapiens) (P49327 whole entry, looked up): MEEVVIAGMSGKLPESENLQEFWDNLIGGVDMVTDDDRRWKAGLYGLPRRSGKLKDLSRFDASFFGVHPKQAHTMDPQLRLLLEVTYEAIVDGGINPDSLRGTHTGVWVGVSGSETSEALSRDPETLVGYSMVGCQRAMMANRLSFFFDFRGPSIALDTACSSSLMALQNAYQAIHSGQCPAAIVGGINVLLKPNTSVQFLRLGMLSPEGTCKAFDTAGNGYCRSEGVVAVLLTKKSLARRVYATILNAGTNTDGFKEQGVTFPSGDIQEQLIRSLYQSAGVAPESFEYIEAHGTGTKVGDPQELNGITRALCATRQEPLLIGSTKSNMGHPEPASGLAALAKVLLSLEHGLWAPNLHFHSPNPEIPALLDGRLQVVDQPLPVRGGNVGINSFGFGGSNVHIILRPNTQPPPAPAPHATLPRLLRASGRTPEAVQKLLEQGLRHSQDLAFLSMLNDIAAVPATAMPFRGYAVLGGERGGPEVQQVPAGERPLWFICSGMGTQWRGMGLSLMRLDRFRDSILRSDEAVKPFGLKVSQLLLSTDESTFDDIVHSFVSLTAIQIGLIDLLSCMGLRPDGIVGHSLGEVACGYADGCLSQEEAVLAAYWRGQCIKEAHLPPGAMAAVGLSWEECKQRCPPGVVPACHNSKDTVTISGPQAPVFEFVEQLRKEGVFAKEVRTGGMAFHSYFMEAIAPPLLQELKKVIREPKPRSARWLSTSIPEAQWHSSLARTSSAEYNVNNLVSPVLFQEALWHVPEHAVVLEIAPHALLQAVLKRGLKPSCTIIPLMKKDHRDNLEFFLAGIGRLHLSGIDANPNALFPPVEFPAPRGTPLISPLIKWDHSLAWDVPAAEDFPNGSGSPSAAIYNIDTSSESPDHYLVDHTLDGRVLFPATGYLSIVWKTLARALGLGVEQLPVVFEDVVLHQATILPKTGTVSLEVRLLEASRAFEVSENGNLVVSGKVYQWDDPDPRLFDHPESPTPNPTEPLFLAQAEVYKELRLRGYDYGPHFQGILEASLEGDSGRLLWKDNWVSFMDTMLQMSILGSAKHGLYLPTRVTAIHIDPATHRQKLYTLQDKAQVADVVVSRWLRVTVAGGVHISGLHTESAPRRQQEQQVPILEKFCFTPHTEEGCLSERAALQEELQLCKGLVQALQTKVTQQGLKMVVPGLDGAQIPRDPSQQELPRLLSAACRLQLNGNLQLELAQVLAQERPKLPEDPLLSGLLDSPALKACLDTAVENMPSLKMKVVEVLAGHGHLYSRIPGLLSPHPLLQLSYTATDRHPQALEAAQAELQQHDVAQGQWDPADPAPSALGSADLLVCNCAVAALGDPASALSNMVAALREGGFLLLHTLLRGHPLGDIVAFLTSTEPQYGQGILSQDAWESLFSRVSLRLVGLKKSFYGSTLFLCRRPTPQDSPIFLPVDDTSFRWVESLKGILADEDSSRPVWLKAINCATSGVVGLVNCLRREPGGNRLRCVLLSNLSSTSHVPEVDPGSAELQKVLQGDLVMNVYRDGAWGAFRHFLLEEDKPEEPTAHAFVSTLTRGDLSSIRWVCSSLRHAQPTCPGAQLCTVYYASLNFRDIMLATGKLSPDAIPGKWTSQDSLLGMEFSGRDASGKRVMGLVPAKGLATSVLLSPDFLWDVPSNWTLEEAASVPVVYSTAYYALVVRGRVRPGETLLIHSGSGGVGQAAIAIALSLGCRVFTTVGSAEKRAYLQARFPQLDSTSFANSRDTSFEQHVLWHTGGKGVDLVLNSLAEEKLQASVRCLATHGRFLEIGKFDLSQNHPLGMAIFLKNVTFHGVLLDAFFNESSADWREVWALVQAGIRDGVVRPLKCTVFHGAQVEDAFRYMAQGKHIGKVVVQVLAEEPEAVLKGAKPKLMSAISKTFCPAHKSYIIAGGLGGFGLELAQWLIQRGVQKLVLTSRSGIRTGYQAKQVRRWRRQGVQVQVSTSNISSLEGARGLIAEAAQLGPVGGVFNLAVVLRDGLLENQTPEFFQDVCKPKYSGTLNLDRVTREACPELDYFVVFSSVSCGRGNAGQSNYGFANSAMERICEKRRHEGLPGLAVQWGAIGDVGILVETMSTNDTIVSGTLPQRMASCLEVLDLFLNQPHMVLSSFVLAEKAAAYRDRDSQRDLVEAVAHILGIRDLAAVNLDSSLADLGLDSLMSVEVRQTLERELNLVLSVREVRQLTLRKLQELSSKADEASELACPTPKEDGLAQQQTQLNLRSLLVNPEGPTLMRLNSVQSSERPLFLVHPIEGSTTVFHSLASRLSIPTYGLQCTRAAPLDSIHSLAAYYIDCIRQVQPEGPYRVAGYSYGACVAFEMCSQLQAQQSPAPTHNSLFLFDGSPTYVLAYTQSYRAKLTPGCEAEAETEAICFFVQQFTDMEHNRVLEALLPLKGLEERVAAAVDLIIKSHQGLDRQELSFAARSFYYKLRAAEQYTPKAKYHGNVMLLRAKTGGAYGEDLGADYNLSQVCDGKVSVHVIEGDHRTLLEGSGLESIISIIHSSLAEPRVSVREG

On to `CC(C)(C)c1ccccc1O`, for which the call in [1], in assay [2], in [3], in assay [4], in [5] and in assay [6] was inactive. Further, the result in [7], in assay [8], in assay [9], in assay [11], in assay [12] and in assay [13] was inactive. In addition, the result in assay [14], in assay [15], in assay [16] and in assay [17] was inactive. Further, the AC50 (commonly the midpoint of the concentration-response curve, whichever way the signal moves) in [10] is 50 µM (active).

Regarding `COc1ccccc1N`, the molecule was called inactive in assay [4], in [5], in [6], in [7], in [8] and in [9]. Besides, the molecule was called inactive in assay [11], in assay [12], in [13], in assay [14], in [15] and in assay [16]. In assay [17], the result was inactive. Moreover, the AC50 in assay [10] is 68.2 µM (active).

For `CCCCCCCCCCCCN(C)C`, the molecule was classed as inactive in assay [1], in assay [2], in [18], in [19] and in assay [3].

`O=C(N[C@H]1CN2CCC1CC2)c1ccc2c(c1)OCCO2`: the molecule was called inactive in assay [4], in assay [5], in [6], in assay [7], in [8] and in assay [9]. In addition, the result in assay [10], in [11], in assay [12], in assay [13], in [14] and in assay [15] was inactive. Besides, the result in [16] and in [17] was inactive.

In the case of `CN(C)C(=S)S`, the call in assay [5], in [6], in assay [7], in assay [8], in [9] and in [11] was inactive. The call in assay [12], in assay [13], in [14], in assay [15], in [16] and in assay [17] was inactive. In addition, the AC50 in [10] was 64.4 µM (active).

`COC(=O)Nc1cccc(OC(=O)Nc2cccc(C)c2)c1`: the molecule was called inactive in [1] and in assay [3]. For the same molecule, in assay [2], the half-maximal activity concentration (AC50) is 19.8 µM (active).
